From PubChem BioAssay (EPA / NIEHS)
Activity calls are given as the source filed them. Rule for the calls: active = hit-call score of the fitted dose curve at least 0.9, where 1 is the maximum; inactive = score below 0.9.

Tests used:
[1] = ATG_NFI_CIS: Attagene CIS-FACTORIAL HepG2 Assay for human Nuclear Factor I (NFI) (AID 2282989); conditions: HepG2 cis-regulatory reporter, NFI response element transcription; actives raise or lower the signal
How it was run: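 Endogenous TF activity in HepG2 cells transiently transfected with cis-element-driven multiplexed reporter units, read 24 h after dosing. Reporter mRNA quantified by RT-PCR, 6-FAM labelling, HpaI digestion and capillary electrophoresis; bidirectional fit versus DMSO.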

[2] = target: Myc proto-oncogene protein (Homo sapiens) (UniProt P01106); assay: ATG_Myc_CIS: Attagene CIS-FACTORIAL HepG2 Assay for human Myelocytomatosis (Myc) Proto-Oncogene Transcription Factor (AID 2282990); conditions: HepG2, Attagene cis-reporter transcription factor activity; actives raise or lower the signal
How it was run: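 HepG2 cells transiently transfected with multiple cis-promoter-driven reporter transcription units, so endogenous TF activity is read. After 24 h compound exposure, reporter mRNA was quantified by RT-PCR, 6-FAM labelling, HpaI digestion and capillary electrophoresis; bidirectional fit versus DMSO.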

[3] = ATG_NF_kB_CIS: Attagene CIS-FACTORIAL HepG2 Assay for human Nuclear Factor Kappa B (NF-kB) (AID 2282991); conditions: HepG2 Attagene cis-factorial NF-kB reporter mRNA; actives raise or lower the signal
How it was run: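 HepG2 cells transfected with cis-promoter-driven reporter units, so endogenous transcription factor activity is measured. Reporter mRNA quantified 24 h after dosing by RT-PCR and capillary electrophoresis, with bidirectional fitting against DMSO.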

[4] = ATG_NRF2_ARE_CIS: Attagene CIS-FACTORIAL HepG2 Assay for human Nuclear Factor Erythroid 2 Related Factor 2 (NFR2) response to Antioxidant Response Elements (ARE) (AID 2282992); conditions: HepG2 Attagene ARE/NRF2 reporter, transcription factor activity; actives raise or lower the signal;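 for AC50: reporter mRNA level measured by RT-PCR and capillary electrophoresis fluorescence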
How it was run: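 Cis-factorial assay: transfected HepG2 reporter library, 24 h dosing, mRNA readout via RT-PCR/CE; DMSO-referenced bidirectional analysis.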

[5] = ATG_Oct_MLP_CIS: Attagene CIS-FACTORIAL HepG2 Assay for human Octamer-Binding Transcription Factor (Oct) (AID 2282993); conditions: HepG2 Attagene cis-factorial Oct reporter, mRNA; actives raise or lower the signal
How it was run: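 HepG2 cells transiently transfected with cis-element-driven reporter transcription units (endogenous TF activity); 24 h compound exposure. Reporter mRNA quantified by RT-PCR, 6-FAM labelling, HpaI digestion and capillary electrophoresis; bidirectional fit versus DMSO baseline.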

[6] = target: Cellular tumor antigen p53 (Homo sapiens) (UniProt P04637); assay: ATG_p53_CIS: Attagene CIS-FACTORIAL HepG2 Assay for human p53 Transcription Factor (AID 2282994); conditions: HepG2 p53 cis-element reporter, Attagene mRNA; actives raise or lower the signal
How it was run: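 Using HepG2 hepatoma cells carrying cis-acting multiplexed reporters, mRNA induction is detected after a 24 h exposure. Gain- and loss-of-signal responses are fitted relative to DMSO-treated cells.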

[7] = BSK_3C_TissueFactor: BioMAP Diversity Plus: 3C Assay for Tissue Factor Biomarker Activity (AID 2282997); conditions: BioMAP 3C HUVEC, tissue factor biomarker readout; actives raise or lower the signal
How it was run: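 Primary human umbilical vein endothelial cells in the 3C system were exposed to test chemical for 24 h, then Tissue Factor measured by ELISA. Activity was fitted bidirectionally against DMSO as negative control and baseline.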

[8] = BSK_3C_uPAR: BioMAP Diversity Plus: 3C Assay for Urokinase-type plasminogen activator receptor (uPAR) Biomarker Activity (AID 2282998); conditions: BioMAP 3C HUVEC, uPAR biomarker ELISA; actives raise or lower the signal
How it was run: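 Primary human umbilical vein endothelial cells, 3C system; surface uPAR measured by ELISA 24 h after dosing. Cytotoxicity via SRB total protein in parallel cultures; bidirectional fit against DMSO.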

[9] = BSK_3C_VCAM1: BioMAP Diversity Plus: 3C Assay for Vascular cell adhesion molecule 1 (VCAM1) Biomarker Activity (AID 2282999); conditions: BioMAP 3C HUVEC, VCAM1 ELISA, cytokine-stimulated; actives raise or lower the signal
How it was run: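 Human umbilical vein endothelial cells were dosed with compound for 24 h, after which cell-surface VCAM-1 was quantified by ELISA. Bidirectional curve fitting used DMSO as negative control and activity baseline.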

Measured: AC50

Sequence of Cellular tumor antigen p53 (Homo sapiens) (P04637 whole entry, looked up): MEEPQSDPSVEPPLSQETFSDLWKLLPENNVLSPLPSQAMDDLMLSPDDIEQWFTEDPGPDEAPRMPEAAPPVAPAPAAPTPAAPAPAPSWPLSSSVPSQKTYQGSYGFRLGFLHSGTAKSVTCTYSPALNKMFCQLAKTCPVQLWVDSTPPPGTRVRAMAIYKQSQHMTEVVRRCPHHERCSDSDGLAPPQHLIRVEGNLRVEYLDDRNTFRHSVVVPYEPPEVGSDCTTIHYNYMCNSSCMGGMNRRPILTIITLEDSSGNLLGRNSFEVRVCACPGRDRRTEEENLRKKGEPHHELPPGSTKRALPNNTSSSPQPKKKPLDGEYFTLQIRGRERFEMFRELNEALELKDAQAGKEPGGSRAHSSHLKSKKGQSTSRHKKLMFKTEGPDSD
Sequence of Myc proto-oncogene protein (Homo sapiens) (P01106 whole entry, looked up): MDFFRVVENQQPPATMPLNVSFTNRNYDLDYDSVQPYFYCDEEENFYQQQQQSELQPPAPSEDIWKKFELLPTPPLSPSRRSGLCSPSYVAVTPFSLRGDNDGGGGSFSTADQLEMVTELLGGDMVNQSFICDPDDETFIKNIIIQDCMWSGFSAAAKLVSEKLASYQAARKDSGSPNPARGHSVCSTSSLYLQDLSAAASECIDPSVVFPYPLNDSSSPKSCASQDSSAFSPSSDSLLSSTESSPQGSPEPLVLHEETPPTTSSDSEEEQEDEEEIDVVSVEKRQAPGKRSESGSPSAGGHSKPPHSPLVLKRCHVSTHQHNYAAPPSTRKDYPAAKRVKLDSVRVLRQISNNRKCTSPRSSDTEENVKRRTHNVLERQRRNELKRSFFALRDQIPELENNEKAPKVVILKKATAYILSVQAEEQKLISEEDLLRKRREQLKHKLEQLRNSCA

CC(C)OC(=O)c1ccccc1
not listed: [7] | [8] | [9]
inactive: all other assays above

C=C(C)C(=O)OCCCCCCCCCCCC
inactive: all assays above

CCN1CCCC1=O
not listed: [7] | [8] | [9]
inactive: all other assays above

C1CNCCN1
inactive: all assays above

CCCCNS(=O)(=O)c1ccccc1
inactive: [2] | [3] | [4] | [5] | [6]

CC(CC(C)C)=NO
inactive: [2] | [3] | [4] | [5]

CCCCOCCOCCOC(C)=O
not listed: [7] | [8] | [9]
inactive: all other assays above

COC(C=C(C)CCC=C(C)C)OC
inactive: [1] | [2] | [3] | [5] | [6]
active: [4] 59.2 µM

O=C(OCc1ccccc1)c1ccc(O)cc1
active: [4] 64.4 µM | [5] 125 µM
inactive: [1] | [2]

O=C(Oc1ccccc1)c1ccccc1O
inactive: [1] | [2] | [4] | [5]

O=C(Nc1ccccc1)c1cc(Cl)ccc1O
inactive: [2] | [3] | [6]
active: [1] 5.49 µM | [4] 2.35 µM | [5] 15.1 µM

CCCC1CCCC(=O)O1 (stereo not given)
not listed: [7] | [8] | [9]
inactive: all other assays above

C=CC(=O)NCOCCCC
active: [4] 66.5 µM
not listed: [3] | [6]
inactive: all other assays above

CC=C(C)C(C)=O
not listed: [6]
inactive: all other assays above

C=C(C)OC(C)=O
not listed: [7] | [8] | [9]
inactive: all other assays above

N#Cc1ccc(C2CCCc3cncn32)cc1 (stereo not given)
not listed: [7] | [8] | [9]
inactive: all other assays above

CCCCC1CCC(=O)O1 (stereo not given)
not listed: [7] | [8] | [9]
inactive: all other assays above

Clc1cccnc1
not listed: [7] | [8] | [9]
inactive: all other assays above

C=CC(=O)OCCCCCCCC(C)C
active: [4] 58 µM | [5] 121 µM | [7] 20 µM | [9] 13 µM
inactive: all other assays above

CCCCCCCCCCCCc1ccc(O)cc1
not listed: [7] | [8] | [9]
inactive: all other assays above
